Marburg entry inh = inhibitors of Marburg virus binding or cell entry | Marburg virus pseudotyped entry inhibition, cell reporter | Potency, µM (top dose mostly 37.8 µM), for inactives: at the highest dose activity change, negative = inhibition, most hits filed as inhibitors | 300,000 tested, 1.8% active; calls by dose curve; tested in HEK293 cells; also: potency is read from the fitted curve at half-maximal effect
LASV entry inh = blocks Lassa virus binding to or entry into cells; Lassa virus pseudotype entry inhibition, cell reporter; Potency, µM (titrated, usually from 37.9 µM), inactives show at the highest dose activity change, negative = inhibition, usual class: inhibitors; 300,000 tested, 1.2% active; AID 540256; calls by dose curve; tested in HEK293 cells; also: potency is read from the fitted curve at half-maximal effect; nearly all actives have a fitted effect of over 50% in size
HCMV antiviral = inhibitors of human cytomegalovirus; 410,000 tested, 4.5% active; activity change, negative = inhibition, % at 57.5 µM; HFF cells, HCMV-luciferase reporter, 72 h; stronger effect = lower value; in the data active = activity change below about -60%; inconclusive = no clear call, values can overlap the other calls; inactive = above about -39%
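Inhibition of viral replication was scored as loss of reporter luminescence in HFFs infected with HCMV-luciferase (MOI 1 PFU/cell) for 72 h; compounds tested at 2 doses, normalized to buffer and Salinomycin controls.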
Vaccinia mCherry = inhibitors of vaccinia virus infection (mCherry reporter signal); Vaccinia virus mCherry reporter infection, fluorescence; Potency, µM (top dose mostly 36.5 µM), for the others: top-dose activity change, negative = inhibition, actives largely listed as inhibitors; 310,000 tested, 0.63% active; AID 720579; calls by dose curve; tested in A549 cells; also: potency is read from the fitted curve at half-maximal effect; nearly all actives have a fitted effect of over 35% in size
HCV inhibitor = inhibitors of hepatitis C virus infection. 340,000 tested, 3.4% active. AID 651820. Potency, µM (titrated, usually from 41.8 µM), without a hit: at the top dose activity change, negative = inhibition, hits mostly inhibitors. Huh7.5.1 HCVcc-Cre infection, luciferase reporter, 44 h; active = well fitted inhibition curve with a large enough effect; inconclusive = small, poorly fitted or top-dose-only effect, or another doubt; inactive = no such curve, though single readings can be large or run the other way; also: potency is read from the fitted curve at half-maximal effect
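Infectious HCVcc-Cre (~0.5 moi) was added to cells just after compound, with cells seeded 4 h earlier at 1,000 per well. Luciferase activity after 44 h culture reported infection; substrate was incubated 15 min at room temperature before reading.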
Vaccinia Venus = inhibitors of vaccinia virus (Venus reporter). Vaccinia virus Venus reporter expression, fluorescence. Potency, µM (doses to about 36.5 µM), without a hit: top-dose activity change, negative = inhibition, usual class: inhibitors. 330,000 tested, 0.46% active. AID 720580; calls by dose curve; tested in A549 cells; also: potency is read from the fitted curve at half-maximal effect; nearly all actives have a fitted effect of over 30% in size
An asterisk follows results filed as active; i = inactive; u = inconclusive; x = no result shown; ! = not active in a repeat; [ ] = another dose, or the depositor's remark. Sampled rows, rich in hits. Any-hit rate of the full collection: about 7.8%. % is scaled to controls: 0 for no effect and ±100 for the full control effect.

SMILES	Marburg entry inh	LASV entry inh	HCMV antiviral	Vaccinia mCherry	HCV inhibitor	Vaccinia Venus
Cc1ccc(N2C(=O)C(CC(=O)Nc3cccc(F)c3)N(CCc3ccccc3F)C2=O)cc1 (stereo not drawn)	u	-12%[46.1 µM]	23	-22%	x	-4%
CCOc1ccccc1N1C(=O)CN(Cc2ccc(OC)c(OC)c2)C1=S	x	x	-14	x	13µM*	x
O=[N+]([O-])c1cc(-n2cnnn2)ccc1N1CCC(Cc2ccccc2)CC1	u	-26%	-103*	x	u	x
O=C(c1ccccc1)N1CCN(CCc2ccccn2)CC1	-12%[46.1 µM]	13%	-17	u	31%	-3%
Cc1cccc(C(=O)N(Cc2ccco2)Cc2ccccc2F)c1	-6%[46.1 µM]	21%[46.1 µM]	-39	0%	x	-5%
Cc1ccc(NC(=O)Nc2ccnc(-c3cccnc3)n2)cc1	u	u	-87*	x	11µM*	x
O=C(Nc1ccc(Cl)cc1)Nc1nnc(CSCc2ccc(Cl)cc2)s1	x	x	-67*	x	5µM*	x
CCCc1cc(=O)n2[nH]c(C)c(-c3ccccc3)c2n1	-6%	-17%	90	x	-4%	u
COc1cc(OC)c(NC(=O)c2ccc(F)cc2)cc1Cl	-20%[46.1 µM]	16%	-39	-9%	-28%	-18%
C/C(=N/NC(=O)c1ccncc1)c1ccccc1	u	-2%	16	-22%	2%	-9%
O=C(CSC1=Nc2ccccc2C2=NC(Cc3c[nH]c4ccccc34)C(=O)N12)NC1CCCCC1 (stereo not drawn)	-5%	u	29	x	-27%	x
CC(CC(=O)N1CCN(c2cccc(Cl)c2)CC1)S(=O)(=O)c1ccc2c(c1)NC(=O)CO2 (stereo not drawn)	x	x	-95*	x	6.3µM*	x
CN(C)CCNc1cc(N2CCN(C)CC2)ncn1	x	x	x	-21%	x	-11%
COc1cc(-n2nnnc2SCC(=O)N2CCN(c3ccc(F)cc3)CC2)c(OC)cc1Cl	u	u	-5	-22%	11µM*	-11%
CCOC(=O)c1cc(S(=O)(=O)N2CCN(c3ccccc3)CC2)[nH]n1	x	25%[46.1 µM]	4	-5%	x	-7%
N=c1ccn(Cc2ccccc2Cl)cc1	u	-2%	-85*	x	2.5µM*	u
N/C(Cc1ccc(Cl)cc1)=N\OC(=O)c1ccccc1	13µM*	u	33	-12%	-1%	-19%
COc1ccc(NS(=O)(=O)c2c(F)cccc2F)cc1S(=O)(=O)N1CCOCC1	24%	10%	11	-12%	7%	2%
CCOc1ccc(NC(=O)CSc2ncc(S(=O)(=O)c3ccc(F)c(C)c3)c(=O)[nH]2)cc1	-5%[46.1 µM]	x	5	1%	x	-4%
CCOC(=O)N1CCC(N2C(=O)c3ccccc3C2Nc2cc(OC)c(OC)c(OC)c2)CC1 (stereo not drawn)	x	x	-17	13%	7%	-21%
Cc1cccc(/C=C/C(=O)c2ccc([N+](=O)[O-])o2)c1	x	x	-103*	u	0.63µM*	11µM*
O=C(CSc1nc2ccccc2[nH]1)Nc1c(F)c(F)c(F)c(F)c1F	x	x	24	x	11%	x
C[C@H](CO)N1C[C@H](C)[C@@H](CN(C)S(=O)(=O)c2ccccc2)Oc2ccc(NC(=O)CCC(F)(F)F)cc2C1=O	x	x	-1	0%	6%	-13%
CN(C)CCNC(=S)Nc1ccc(-c2nc3ccccc3[nH]2)cc1	u	8%	116	x	-20%	x
O=C(Nc1cccc(C(F)(F)F)c1)Nc1nnc([C@H]2C[C@H](O)[C@@H](CO)O2)s1	x	x	-36	30%	x	11%
SMILES	Marburg entry inh	LASV entry inh	HCMV antiviral	Vaccinia mCherry	HCV inhibitor	Vaccinia Venus
CC(=O)c1cn(CCOc2ccccc2C)c2ccccc12	x	x	-27	x	0.79µM*	x
CC(=O)Nc1cccc(C(=O)/C=C/c2ccc(F)cc2)c1	u	u	-99*	-22%	u	-25%
Cc1ccc(Nc2nc(-c3cccnc3)nc3ccccc23)cc1	4µM*	u	-69*	-6%	1.1µM*	u
Cc1cccc(N2CCN(C(=O)C3CCN(S(=O)(=O)c4c(C)noc4C)CC3)CC2)c1C	-10%[46.1 µM]	-5%[46.1 µM]	-22	-15%	13µM*	-12%
Nc1[nH]n2c(=O)c3c(nc2c1N=Nc1ccc(Cl)cc1)CCCC3	2%[46.1 µM]	10%	-95*	x	14%	-18%
Cc1cccn2cc(COc3ccc(-c4ccccc4)cc3)nc12	u	u	-90*	u	u	-11%
CCS(=O)(=O)c1ncc(Cl)c(C(=O)N2CCN(c3cccc(Cl)c3)CC2)n1	5.6µM*	u	-101*	-13%[7.34 µM]	x	-19%[7.34 µM]
Cc1ccc2[nH]c3c(c2c1)CN(C(=O)CN1C[C@@H](C)O[C@@H](C)C1)CC3	6%	x	x	x	x	x
CCN(CC)C(=O)[C@H]1C[C@H](CC(=O)NCC23CC4CC(CC(C4)C2)C3)C(=O)N2CCc3c([nH]c4ccc(Cl)cc34)[C@]12C	x	x	-35	u	u	10µM*
COc1ccccc1C(c1nnnn1C(C)(C)C)N1CCN(Cc2ccncc2)CC1 (stereo not drawn)	u	-1%	-27	i	0%	-3%
Cc1cccc(C(=O)N2CCc3cc(CNC(=O)CCc4ccccc4)ccc32)c1	x	-23%[46.1 µM]	-22	i	x	-12%
CC[C@H](CO)Nc1nc(Nc2cccc(Cl)c2)c2ncn(C(C)C)c2n1	x	x	-65*	u	u	10µM*
COc1cc2c(cc1NC(=S)Nc1cccc3ccccc13)oc1ccccc12	2%	16%	26	x	2.5µM*	-16%
O=C1CN(c2nc(-c3cccs3)nc3sc4c(c23)CCCC4)CCN1	u	u	0	-22%	5.6µM*	u
O=C(NN=C1C[C@@H](O)[C@H](O)[C@H]2[C@@H]3C(=O)N(C[C@@H]4CCCO4)C(=O)[C@@H]3CC[C@H]12)OCc1ccccc1	u	2%[14.3 µM]	x	x	x	x
CO[C@@H]1c2ccccc2[C@H]2C(C(=O)O)c3c(n(C)c4ccccc34)[C@H]2[C@H]1C (stereo partly drawn)	29%[14.2 µM]	x	x	x	x	x
CC[C@]12c3[nH]c4cc(CCC(=O)N(C)C)ccc4c3CCN1C(=O)[C@@H](CC(=O)NCc1cccc(C(F)(F)F)c1)C[C@@H]2C(=O)N1CCN(C(=O)C2CC2)CC1	x	x	32	-2%	0.56µM*	4%
CCOCCCNC(=O)/C(C#N)=C/c1ccc(Cl)c([N+](=O)[O-])c1	u	2%	-102*	6%	u	3%
Cc1ccc(S(=O)(=O)NCCC(=O)NCCCSc2ccccc2)cc1	x	x	-75*	x	u	x
CCOC(=O)N1CCN(C(=O)CS(=O)(=O)c2cn(Cc3ccccc3C)c3ccccc23)CC1	u	-19%	x	-11%	u	-5%
Cc1cc(C)n(CC(=O)Nc2cc(F)ccc2F)c(=O)c1C#N	x	-2%[46.1 µM]	-4	-6%	x	-6%
